# LASV entry inh – qHTS for Inhibitors of binding or entry into cells for Lassa Virus; Lassa virus pseudotype entry inhibition, cell reporter; Potency, µM (series often up to 37.9 µM), for the others: at the top dose activity change, negative = inhibition, actives largely listed as inhibitors; 300,000 tested, 1.2% active; calls by dose curve; tested in HEK293 cells; also: nearly all actives have a fitted effect of over 50% in size
# MARV entry inh – qHTS for inhibitors of binding or entry into cells for Marburg Virus. AID 540276, 2011. Marburg virus pseudotyped entry inhibition, cell reporter. 300,000 tested, 1.8% active. Potency, µM (series often up to 37.8 µM), without a hit: top-dose activity change, negative = inhibition, usual class: inhibitors; calls by dose curve; tested in HEK293 cells
# FMDV inh – High Throughput Screening for Foot and Mouth Disease Virus Antivirals | Potency, µM (top dose mostly 57.9 µM), inactives show at the top dose activity change, negative = inhibition, actives largely listed as inhibitors | 410,000 tested, 1.2% active | FMDV antiviral cell-based qHTS; calls by dose curve; tested in HEK293T cells; also: read-out not given here; nearly all actives have a fitted effect of over 45% in size
# HCV inhibitor – qHTS Assay for Inhibitors of Hepatitis C Virus (HCV). Potency, µM (top dose mostly 41.8 µM), inactives show at the top dose activity change, negative = inhibition, usual class: inhibitors. Huh7.5.1 HCVcc-Cre infection, luciferase reporter, 44 h. 340,000 tested, 3.4% active
#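 Seed cells (1,000/well) for 4 h; treat with compound and infect with HCVcc-Cre, moi about 0.5. Incubate 44 h, then detect luciferase activity.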
# Sm TGR block – qHTS Assay for the Inhibitors of Schistosoma Mansoni Peroxiredoxins; Schistosoma mansoni thioredoxin glutathione reductase (TGR), Q962Y6; purified TGR, DTNB reduction, TNB absorbance 405 nm; Potency, µM (doses to about 114 µM), inactives show top-dose activity change, negative = inhibition, most hits filed as inhibitors; 360,000 tested, 3% active; AID 485364, 2010; also: nearly all actives have a fitted effect of over 60% in size
#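 First, TGR (20 nM dispensed) and NADPH were mixed with compound. Second, a 15 min room-temperature incubation followed. Third, further NADPH and then DTNB were added to start the reaction. Finally, TNB absorbance was monitored kinetically.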
# RE007 growth inh – qHTS Assay for Inhibitors of the HIV-1 protein Vpr; Potency, µM (top dose mostly 92.2 µM), for the others: top-dose activity change, negative = less growth, actives largely listed as inhibitors; 360,000 tested, 0.21% active; AID 651644, 2012; S. pombe RE007 Vpr strain, BacTiter-Glo ATP luminescence, 24 h; active = well fitted falling curve with a large enough effect; inconclusive = small, poorly fitted or top-dose-only effect; inactive = no such curve, though single readings can be large or run the other way; also: nearly all actives have a fitted effect of over 50% in size
#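 Fission yeast RE007 carrying one integrated HIV-1 vpr copy, seeded at OD 0.01 in PMG+AL medium with 23 nL pinned compound. Grown 24 h at 30 degrees; viability read by BacTiter-Glo luminescence after 5 min.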
# Numbers without * were called inactive; u = inconclusive; x = not tested or not shown; [ ] = another dose, or the depositor's remark. An excerpt weighted towards active compounds, which were near 7.2% of everything screened. Unless noted, calls follow the shape of the dose curve; as a rule, active = well fitted curve in the direction sought with a large enough effect; inconclusive = small, poorly fitted or top-dose-only effect, or another doubt; inactive = no such curve, though single readings can be large; an effect the other way counts as inactive or inconclusive. % is scaled to controls: 0 for no effect and ±100 for the full control effect; potency is read from the fitted curve at half-maximal effect.
SMILES,LASV entry inh,MARV entry inh,FMDV inh,HCV inhibitor,Sm TGR block,RE007 growth inh
COc1ccc(CCNC(=O)CSc2ncc3c(n2)-c2cc(Cl)ccc2N(Cc2ccccc2)S3(=O)=O)cc1OC,17%[46.1 µM],x,-19%,x,-15%,x
Cc1ccc(C)c(N2CCN(C(=O)c3cc4sccc4n3C)CC2)c1,u,18µM*,u,u,-1%,6%
CCOc1cccc2sc(NC(=O)CCS(=O)(=O)c3ccccc3)nc12,u,10µM*,-9%,22µM*,-29%,-15%
COc1ccc(OC)c2sc(N(Cc3cccnc3)C(=O)c3ccc(C(C)=O)cc3)nc12,u,x,-13%,x,1%,x
CC(=O)c1c(C)[nH]c(C(=O)OCc2c(F)cccc2Cl)c1C,u,u,u,10µM*,0%,2%
C=CCn1c(SCC(=O)/C(C#N)=C(\C)N)nc2sc(CC)cc2c1=O,u,u,22µM*,u,-7%,-11%
O=C(Nc1ccc(Oc2ccccc2)nc1)C1CCCCN1Cc1ccc(O)cc1 (configuration not stated),x,x,x,x,32µM*,x
COc1cccc(CN(C(=O)/C=C/c2ccco2)C2CCS(=O)(=O)C2)c1 (configuration not stated),0%[46.1 µM],20%[46.1 µM],32%,5%,7.9µM*,4%
CCOc1ccc(CCN2C(=S)N([C@@H](CC(C)C)CN3CCCC3CN3C(=S)NC[C@@H]3CC(C)C)C[C@@H]2Cc2ccccc2)cc1 (some centres not stated),x,x,-29%,5.6µM*,x,-16%
COc1ccccc1CNc1nc(-c2cccc(NS(C)(=O)=O)c2)nc2ccccc12,x,x,-9%,x,x,x
COc1ccc(-n2c(CNC(=O)c3ccc(OC)cc3OC)nnc2SC)cc1,x,x,8%,x,x,x
CN1CCC(=C(c2ccccc2)c2ccc(Br)cc2)CC1,x,x,0%,8.9µM*,x,-10%
O=C(Nc1cc(Cl)ccc1N1CCOCC1)c1ccc2c(c1)OCO2,x,x,-20%,x,x,2%
Cc1c(NC(=S)NC(=O)c2sc3ccccc3c2Cl)cccc1C(=O)O,x,x,-24%,1%,3.2µM*,5%
Cc1ccc(Nc2nc(CSc3nnc(-c4cccnc4)n3-c3ccccc3C)cs2)cc1,u,u,-13%,32µM*,-10%,0%
COc1cc(Nc2nc3ccccc3nc2NS(=O)(=O)c2ccc([N+](=O)[O-])cc2)cc(OC)c1OC,u,19%[46.1 µM],-33%,22µM*,-9%,19%
Nc1nc(Cl)nc2c1ncn2[C@@H]1O[C@H](COP(=O)(O)OP(=O)(O)OP(=O)(O)O)[C@@H](O)[C@H]1O,-18%,-26%,x,x,x,x
Clc1ccc(/C=C/c2nc3ccccc3[nH]2)cc1,u,8.2µM*,-71%,u,25µM*,u
COCCN1C(=O)C(CC(=O)Nc2ccc(C(C)=O)cc2)SC1=Nc1ccccc1 (configuration not stated),-15%[46.1 µM],u,u,9%,-23%,-8%
COc1cc(C2c3c([nH]c(=O)[nH]c3=O)Nc3ccc4ccccc4c32)ccc1O (configuration not stated),-1%,u,16%,10µM*,-10%,12%
CC(=O)NC1=C(C#N)C(c2ccccc2)c2c(ccc3ccccc23)O1 (configuration not stated),u,10µM*,-7%,u,6%,6%
O=C(NCc1cccnc1)/C(=C\c1ccc(-c2ccc(Cl)c(Cl)c2)o1)S(=O)(=O)c1ccccc1,u,u,u,11µM*,u,-5%
COc1cc(CNc2nnnn2C)ccc1OCc1ccc(F)cc1Cl,x,x,0%,-14%,0%,3%
CN1CCN(C(c2ccccc2)c2ccccc2)CC1,x,x,-17%,u,6%,-14%[18.4 µM]
CCCC(=O)N(C1CC(C)C(C#N)(C#N)C1(C#N)C#N)N(C)C (configuration not stated),u,u,16µM*,u,2µM*,-3%
